Experiment [1] in a line: stimulators of nuclear beta-catenin in C2C12, primary screen, imaging, WNT3A-conditioned medium, mouse C2C12, NPC library (AID 1117326; in the data active = nuclear beta-catenin stimulation mostly above about 4.2%, no sharp cut-off; inactive = mostly below about 10%). Particulars: stronger effect = higher value.
Experiment [2] can be described thus: stimulators of insulin release from INS-1E, primary screen, cell-based, 5 mM glucose, NPC library (AID 1117329;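 active = compound raises insulin release from rat beta cells at 5 mM glucose, no numeric limit stated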). The note with it: rat INS-1E insulin secretion, at 10 µM, stronger effect = higher value.
Experiment [3] can be described thus: growth inhibition of GSK3B-pretreated HCT116 cells – cell-based, CellTiter-Glo, 0.2 to 20 µM (AID 1117336;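 active = compounds lowering colon cancer cell viability after pretreatment blocking the GSK3B kinase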). The note with it: HCT116 viability after GSK3B inhibitor, at 20 µM, stronger effect = higher value. Background: Cellular ATP, detected with luciferase, serves as a proxy for viable cell number.
The nature of experiment [4]: inhibition of endothelial tube formation, primary screen, imaging, VEGF stimulated, CD31 staining, tube area, NPC library (AID 1117340;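 active = compound that reduces growth-factor-driven endothelial tube area in a mixed cell culture, no cutoff stated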). Particulars: VEGF-stimulated ADSC/ECFC co-culture, at 10 µM, stronger effect = higher value.
A short description of experiment [5]: glucagon-like peptide 1 release enhancers, primary assay, NCI-H716 cell line, NPC library (AID 1117341;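 active = compound raises GLP1 secretion from the human gut endocrine cells, with no numeric limit stated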). The note with it: NCI-H716 cells, at 10 µM, stronger effect = higher value.
Experiment [6] can be described thus: HCT116 colon cancer cell growth inhibition, primary screen, CellTiter-Glo luminescence, NPC library (AID 1117342;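 active = compounds that lower survival of HCT116 colon cancer cells in the luminescence readout, no numeric limit stated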). Particulars: at 20 µM (top of the series).
The nature of experiment [7]: CellTiter-Glo luminescent readout of SW480 viability loss, NPC library primary (AID 1117343;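 active = compounds that lower viability of the colon cancer cells in the luminescence readout, with no numeric limit stated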). The note with it: CellTiter-Glo luminescence; at 20 µM (top of the series).
Experiment [8] can be described thus: decreased DLD-1 cellular survival, CellTiter-Glo luminescent readout, NPC compound collection, primary HTS (AID 1117346;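 active = compounds that lower survival of DLD-1 colon cancer cells in the luminescence readout, no cutoff given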). Particulars: DLD-1 viability, CellTiter-Glo luminescence; at 20 µM (top of the series).
Experiment [9] deals with 6-phosphogluconate dehydrogenase, decarboxylating (Homo sapiens) (UniProt P52209). The experiment is described as follows: 6PGD enzyme inhibitors, primary screen, biochemical, human, recombinant enzyme, NADPH absorbance (AID 1159550;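 active = at least 20% inhibition of 6-phosphogluconate dehydrogenase activity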). The note with it: recombinant 6PGD, NADPH absorbance 341 nm; at 10 µM; stronger effect = higher value.
Experiment [10] is described as follows: modulation of C. elegans fzo-1 (AID 1259413; call rule not given here;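 note: fzo-1 mutant C. elegans worms in liquid wells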). The note with it: C. elegans fzo-1 modulator screen, mean read-out; stronger effect = higher value.
A short description of experiment [11]: differential killing of epithelial or mesenchymal cells, primary screen, imaging, PC-3E GFP, TEM4-18 mCherry, co-culture (AID 1345086;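 active = compounds killing one labelled cell type while sparing the other, by normalised counts and ratio limits, not self-fluorescent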;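 for all read-outs here: cells exposed to compound for 72 h before imaging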;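 for red/green cell ratio (normalised): normalised mesenchymal count divided by normalised epithelial count so high means epithelial killing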). Particulars: imaging cell counts, at 1 µM; for red/green cell ratio (normalised): actives lie on both sides, counts scaled to control wells, 1 = unselective.
A short description of experiment [12]: survival rescue of mitochondrial mutant cells in low glucose, primary screen, MELAS cybrids, Rieske KO mouse fibroblasts, CellTiter-Glo (AID 1508586;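 active = mean z-score across replicates of 1.96 or higher in either the MELAS or the Rieske mutant cell line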;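 note: z relative to plate mean and SD of compound and empty wells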).
In experiment [13] the target is NAD(+) hydrolase SARM1 (Homo sapiens) (UniProt Q6SZW1). The experiment is described as follows: SARM1 TIR NADase inhibitors, cell lysate, NAD-Glo luminescence (AID 1508614;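 active = compound whose remaining NAD level is above about 45 nM, limit read from the data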;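 note: higher remaining NAD means stronger inhibition of SARM1 NADase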). The note with it: SAM-TIR HEK293T lysate NADase, at 1 µM, stronger effect = higher value.
Experiment [14] deals with Mitogen-activated protein kinase 7 (Homo sapiens) (UniProt Q13164). Put plainly: ERK5 transactivation activators in reporter cells, primary screen, cell-based, HTS (AID 1508626;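 active = luciferase signal above three times the same-plate solvent-only control wells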;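 note: luciferase driven by Gal4-ERK5 fusion binding five Gal4 sites before minimal TATA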). Particulars: HeLa Gal4-ERK5 transactivation, 18 h, at 5 µM, stronger effect = higher value.
Experiment [15] has as its system F380Y. Put plainly: modulators of BK channel variants, profiling panel, selectivity assay, cell-based, U2OS BacMam, thallium flux, beta subunits (AID 1259406).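 Note: initial slope of Thallos dye fluorescence rise after thallium is added; log ratio against the mean of 0.3% DMSO vehicle wells on the same plate.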 Particulars: at 30 µM.
Experiment [16] has as its system F380Y/beta1. Described as above. The note with it: at 30 µM.
For experiment [17], the system named is F380Y/beta2Delta. The description is as above. The note with it: at 30 µM.
The mark [18] stands for this setting: measured here: epithelial PC-3E GFP cell survival.
Where [19] appears, read: measured here: mesenchymal TEM4-18 mCherry cell survival.
[20] abbreviates: MELAS cybrid survival, CellTiter-Glo 48 h, stronger effect = higher value.
[21] abbreviates: Rieske KO mouse fibroblast survival, CellTiter-Glo 72 h.

Several values for one entry are separate records, joined by “and”; a condition that tells them apart may be missing. Identical values can stand only once. Activity calls are given as the source filed them.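 Rule for the calls, unless noted: active = thallium flux through the channel raised or lowered by more than 3 SD from vehicle-only wells, actives on both sides; inactive = the rest.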

The term inhibition denotes the drop in the measured response relative to a control, in per cent.

Mitogen-activated protein kinase 7 (Homo sapiens), sequence (Q13164 whole entry, looked up, the tested form may be a part): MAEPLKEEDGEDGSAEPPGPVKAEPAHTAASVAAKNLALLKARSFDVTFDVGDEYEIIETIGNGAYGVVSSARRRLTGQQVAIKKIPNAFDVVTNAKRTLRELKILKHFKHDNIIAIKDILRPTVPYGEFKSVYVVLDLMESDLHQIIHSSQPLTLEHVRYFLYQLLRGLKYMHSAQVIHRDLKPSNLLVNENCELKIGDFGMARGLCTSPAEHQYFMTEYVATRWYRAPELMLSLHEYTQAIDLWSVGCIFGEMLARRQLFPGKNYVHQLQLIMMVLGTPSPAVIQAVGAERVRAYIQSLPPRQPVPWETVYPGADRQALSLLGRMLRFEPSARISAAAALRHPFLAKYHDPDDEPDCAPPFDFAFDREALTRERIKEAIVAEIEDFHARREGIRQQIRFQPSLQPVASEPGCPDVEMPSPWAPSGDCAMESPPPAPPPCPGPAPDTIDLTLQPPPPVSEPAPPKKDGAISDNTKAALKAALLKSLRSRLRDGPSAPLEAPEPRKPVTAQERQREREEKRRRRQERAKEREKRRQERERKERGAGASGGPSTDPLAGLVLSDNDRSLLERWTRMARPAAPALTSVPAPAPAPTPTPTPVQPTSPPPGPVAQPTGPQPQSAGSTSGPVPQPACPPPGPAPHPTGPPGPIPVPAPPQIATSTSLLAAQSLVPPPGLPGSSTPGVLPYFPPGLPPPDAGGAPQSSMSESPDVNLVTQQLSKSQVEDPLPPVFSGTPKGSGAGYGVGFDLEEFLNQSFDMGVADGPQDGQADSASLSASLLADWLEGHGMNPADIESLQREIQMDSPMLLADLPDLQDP
6-phosphogluconate dehydrogenase, decarboxylating (Homo sapiens), sequence (P52209 whole entry, looked up): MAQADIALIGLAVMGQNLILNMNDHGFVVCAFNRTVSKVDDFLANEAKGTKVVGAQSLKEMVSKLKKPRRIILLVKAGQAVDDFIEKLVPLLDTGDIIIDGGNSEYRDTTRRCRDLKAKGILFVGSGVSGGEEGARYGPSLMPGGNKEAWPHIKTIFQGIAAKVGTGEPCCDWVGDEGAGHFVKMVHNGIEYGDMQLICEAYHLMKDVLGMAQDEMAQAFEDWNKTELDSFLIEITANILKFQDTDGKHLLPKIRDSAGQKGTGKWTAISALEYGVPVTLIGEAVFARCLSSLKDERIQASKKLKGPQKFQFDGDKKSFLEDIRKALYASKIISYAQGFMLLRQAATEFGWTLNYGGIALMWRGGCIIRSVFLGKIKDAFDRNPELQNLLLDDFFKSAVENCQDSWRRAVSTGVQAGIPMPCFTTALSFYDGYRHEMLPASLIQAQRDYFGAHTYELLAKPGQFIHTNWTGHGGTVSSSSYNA
NAD(+) hydrolase SARM1 (Homo sapiens), sequence (Q6SZW1 whole entry, looked up, the tested form may be a part): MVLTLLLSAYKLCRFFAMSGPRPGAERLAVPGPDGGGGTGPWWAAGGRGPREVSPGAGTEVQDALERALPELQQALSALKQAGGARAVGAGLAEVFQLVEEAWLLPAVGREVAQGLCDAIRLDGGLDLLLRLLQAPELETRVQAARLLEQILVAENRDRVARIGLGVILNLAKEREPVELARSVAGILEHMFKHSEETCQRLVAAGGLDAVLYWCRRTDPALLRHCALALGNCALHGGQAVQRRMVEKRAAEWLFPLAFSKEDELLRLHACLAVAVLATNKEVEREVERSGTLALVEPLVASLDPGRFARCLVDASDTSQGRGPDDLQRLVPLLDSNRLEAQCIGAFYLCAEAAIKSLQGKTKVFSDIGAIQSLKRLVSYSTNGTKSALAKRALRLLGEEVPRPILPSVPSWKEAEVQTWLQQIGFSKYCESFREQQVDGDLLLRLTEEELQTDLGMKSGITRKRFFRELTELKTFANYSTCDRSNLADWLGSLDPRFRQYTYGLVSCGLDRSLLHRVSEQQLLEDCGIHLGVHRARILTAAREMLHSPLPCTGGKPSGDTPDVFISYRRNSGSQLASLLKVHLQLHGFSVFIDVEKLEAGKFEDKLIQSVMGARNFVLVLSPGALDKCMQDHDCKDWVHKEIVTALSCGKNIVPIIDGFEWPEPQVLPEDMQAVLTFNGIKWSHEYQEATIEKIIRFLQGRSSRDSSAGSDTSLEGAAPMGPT

Regarding `CCC(C)(C)C(=O)O[C@H]1C[C@@H](C)C=C2C=C[C@H](C)[C@H](CC[C@@H]3C[C@@H](O)CC(=O)O3)[C@H]21`, the nuclear beta-catenin stimulation is 15.9% (inactive) in [1] (at 10 µM) and 7.6% in experiment [1] (stimulation, at 2 µM). Also, the insulin secretion stimulation in experiment [2] was 13.1% (inactive). For the same compound, the viability decrease in experiment [3] is 95.1% (active). In [4], the tube area decrease is 91% (active). In addition, the GLP1 secretion stimulation in [5] was 28% (active). The inhibition of viability in experiment [6] is 86% (active). The viability decrease (inhibition) is 119% (active) in experiment [7] and 77.8% (active) in experiment [8]. For the same compound, the inhibition in experiment [9] was 2.59% (inactive). Further, the mean signal in experiment [10] is 230 (inactive). Besides, in [11], the red/green cell ratio (normalised) was 0.86 (inactive). The results for the normalised cell number in experiment [11] (setting [18]) and in [11] (setting [19]) were 0.75 and 0.65, respectively. The z-score in [12] (setting [20]) is -2.63 (inactive) and -1.16 (inactive); in experiment [12] (setting [21]), -0.283 and -0.755. Also, the remaining NAD in experiment [13] was 10 nM (inactive). For the same compound, the luciferase signal in [14] was 220 AU (inactive). The log fold change Tl+ flux was 0.085 (inactive) in experiment [15], 0.0381 (inactive) in experiment [16] and 0.0908 (active) in experiment [17].

For `NC12CC3CC(CC(C3)C1)C2`, the nuclear beta-catenin stimulation is 2.1% (inactive) in experiment [1] (at 10 µM) and 1.9% in [1] (stimulation, at 2 µM). Further, in [2], the insulin secretion stimulation was 2.4% (inactive). The viability decrease in experiment [3] is 7.6% (inactive). Moreover, in [4], the tube area decrease is 3.9% (inactive). The GLP1 secretion stimulation in experiment [5] was 6.5% (inactive). For the same compound, in experiment [6], the inhibition of viability is 30.7% (inactive). For the same compound, the figures for the viability decrease (inhibition) in [7] and in experiment [8] were 56.6% (active) and 14.6% (inactive), respectively. The inhibition in [9] is -14.3% (inactive). The mean signal in [10] is 230 (inactive). Also, the red/green cell ratio (normalised) in experiment [11] is 1.38 (inactive). The normalised cell number in experiment [11] (setting [18]) is 0.95; in experiment [11] (setting [19]), 1.32. Also, the z-score in experiment [12] (setting [20]) is -0.372 (inactive) and -0.42 (inactive) and -0.564 (inactive); in [12] (setting [21]) it was -0.543 and 0.116 and -0.0986. Moreover, the remaining NAD in [13] was 10 nM (inactive). For the same compound, in experiment [14], the luciferase signal was 44 AU (inactive). Besides, the figures for the log fold change Tl+ flux in [15], in [16] and in experiment [17] were -0.0507 (inactive), 0.00169 (inactive) and 0.0403 (inactive), respectively.

As to `CCS(=O)(=O)c1ccc(OC)c(C(=O)OC)c1`, the nuclear beta-catenin stimulation in experiment [1] (at 10 µM) was -0.3% (inactive); in [1] (stimulation, at 2 µM), -1.7%. Further, the insulin secretion stimulation in experiment [2] is 0.9% (inactive). Besides, in experiment [3], the viability decrease is -5.9% (inactive). The tube area decrease in [4] is -10% (inactive). For the same compound, the GLP1 secretion stimulation in experiment [5] was 1% (inactive). Further, the inhibition of viability in [6] was 7.3% (inactive). Besides, the results for the viability decrease (inhibition) in experiment [7] and in experiment [8] were -1.8% (inactive) and 8.8% (inactive), respectively.

`Cc1cc(OCCOCC[N+](C)(C)Cc2ccccc2)ccc1C(C)(C)CC(C)(C)C`: the nuclear beta-catenin stimulation in experiment [1] (at 10 µM) is 3% (inactive); in [1] (stimulation, at 2 µM), 6.8%. Also, the insulin secretion stimulation in experiment [2] is 0.6% (inactive). Further, the viability decrease in [3] was 101% (active). Besides, the tube area decrease in [4] was 107% (active). Also, in experiment [5], the GLP1 secretion stimulation is 98.1% (active). Moreover, in [6], the inhibition of viability was 102% (active). Moreover, the viability decrease (inhibition) in experiment [7] was 141% (active); in [8], 103% (active).

Values taken from PubChem BioAssay.
